# Measured values from PubChem BioAssay (EPA / NIEHS).
# Records with an inconclusive call do not appear. Calls of active or inactive are those of the source. The calls were made as follows, unless noted: active = hit-call score of the fitted dose curve at least 0.9, where 1 is the maximum; inactive = score below 0.9.
# Experiments:
# [1] = ACEA_ER_80hr: ACEA Biosciences xCELLigence Real-Time Cell Analysis on Estrogen Receptor Agonism for Proliferation (AID 2282667; active = hit-call score of the fitted dose curve at least 0.9, where 1 is the maximum); conditions: T47D proliferation, impedance (xCELLigence), 80 h
# In short: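 Real-time electrical impedance tracked growth of the human breast line T47D, with the 80 h post-dosing value used. Dosing spanned eight 1:4 steps down from a 100 uM final top concentration, run in duplicate.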
# [2] = ATG_CRE_CIS: Attagene CIS-FACTORIAL HepG2 Assay for human cAMP Responsive Element (CRE) binding protein 3 (AID 2282926); conditions: HepG2 CRE cis-reporter, Attagene multiplexed mRNA; actives raise or lower the signal
# In short: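 Human liver HepG2, transient MRTU transfection, 24 h compound exposure. Total RNA → oligo(dT) RT → PCR → 6-FAM primer extension → HpaI cut → CE. Activity called both directions vs DMSO.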
# [3] = molecular target: CCAAT/enhancer-binding protein beta (Homo sapiens) (UniProt P17676); experiment: ATG_C_EBP_CIS: Attagene CIS-FACTORIAL HepG2 Assay for human CCAAT/Enhancer Binding Protein (C/EBP) beta (AID 2282927); conditions: HepG2 Attagene cis-factorial transcription factor reporter; actives raise or lower the signal
# CCAAT/enhancer-binding protein beta (Homo sapiens), sequence (P17676 whole entry, looked up): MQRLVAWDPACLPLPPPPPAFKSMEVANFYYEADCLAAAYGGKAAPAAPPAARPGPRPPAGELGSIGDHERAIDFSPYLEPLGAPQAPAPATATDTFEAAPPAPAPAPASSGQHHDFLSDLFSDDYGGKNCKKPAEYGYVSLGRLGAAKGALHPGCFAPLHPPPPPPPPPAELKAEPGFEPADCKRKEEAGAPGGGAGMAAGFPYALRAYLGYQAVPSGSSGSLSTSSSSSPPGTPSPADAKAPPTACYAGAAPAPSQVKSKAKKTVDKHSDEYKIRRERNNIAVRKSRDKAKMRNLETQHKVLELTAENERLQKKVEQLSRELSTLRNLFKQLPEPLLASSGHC
# In short: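 RT-PCR/capillary electrophoresis fluorescence of reporter mRNA, 24 h post-dose, in HepG2 cells carrying transfected cis-promoter reporter units. Bidirectional curve fitting against DMSO baseline captures gain or loss of signal.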
# [4] = ATG_DR4_LXR_CIS: Attagene CIS-FACTORIAL HepG2 Assay for human Liver X Receptor (LXR), DR4 submotif (AID 2282929); conditions: HepG2 Attagene DR4 cis-reporter, mRNA transcription; actives raise or lower the signal
# In short: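 DR4 cis-reporter in HepG2, 24 h exposure. Detection: RT-PCR, 6-FAM labelling, CE fragment analysis. Endpoint fitted bidirectionally, DMSO = baseline.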
# [5] = ATG_AP_1_CIS: Attagene CIS-FACTORIAL HepG2 Assay for human Activator Protein 1 (AP-1) (AID 2282931); conditions: HepG2 Attagene cis-factorial AP-1 reporter mRNA; actives raise or lower the signal
# In short: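 Cis-regulated reporter units transiently expressed in HepG2 report endogenous transcription-factor activity. Signal: reporter mRNA at 24 h, via RT-PCR and fluorescent capillary electrophoresis. Endpoint derived by bidirectional fitting, DMSO as negative control.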
# [6] = ATG_AP_2_CIS: Attagene CIS-FACTORIAL HepG2 Assay for human Activator Protein 2 (AP-2) (AID 2282932); conditions: HepG2 AP-2 cis-reporter, Attagene transcription factor profiling; actives raise or lower the signal
# In short: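 Bidirectional curve fitting against DMSO was applied to reporter mRNA signals from HepG2 cells 24 h after dosing. Cis-promoter reporter units, transiently transfected, were read by RT-PCR plus capillary electrophoresis.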
# [7] = ATG_BRE_CIS: Attagene CIS-FACTORIAL HepG2 Assay for human Bone Morphogenetic Protein (BMP) Response Element (BRE) (AID 2282933); conditions: HepG2 BMP response element reporter, Attagene transcription factor profiling; actives raise or lower the signal
# In short: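 Fluorescence-labelled reporter cDNA fragments, separated by capillary electrophoresis, gave the signal for this component of a 52-readout multiplex. HepG2 cells were transfected, exposed to chemicals for 24 h, and compared with DMSO using bidirectional fitting.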
# [8] = molecular target: Retinoic acid receptor alpha (Homo sapiens) (UniProt P10276); experiment: ATG_DR5_RAR_CIS: Attagene CIS-FACTORIAL HepG2 Assay for human Retinoic Acid Receptor Alpha (RARE), DR5 submotif (AID 2282934); conditions: HepG2 Attagene cis-factorial RARE DR5 reporter, mRNA; actives raise or lower the signal;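 as to AC50: reporter responds to endogenous RAR alpha beta and gamma in HepG2 not RARA alone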
# Retinoic acid receptor alpha (Homo sapiens), sequence (P10276 whole entry, looked up): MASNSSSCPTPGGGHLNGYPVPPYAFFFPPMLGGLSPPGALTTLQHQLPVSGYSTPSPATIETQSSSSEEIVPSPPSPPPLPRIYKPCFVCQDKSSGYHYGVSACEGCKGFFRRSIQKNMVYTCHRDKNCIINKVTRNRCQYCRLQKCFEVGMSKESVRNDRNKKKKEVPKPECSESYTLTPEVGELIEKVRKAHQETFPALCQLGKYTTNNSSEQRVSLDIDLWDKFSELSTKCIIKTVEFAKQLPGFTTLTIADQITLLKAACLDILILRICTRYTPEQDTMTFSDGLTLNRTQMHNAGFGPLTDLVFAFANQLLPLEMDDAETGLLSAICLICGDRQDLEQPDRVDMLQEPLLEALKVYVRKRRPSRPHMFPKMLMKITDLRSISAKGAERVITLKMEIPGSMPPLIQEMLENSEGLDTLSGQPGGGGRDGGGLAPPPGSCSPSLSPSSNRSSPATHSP
# In short: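 HepG2 cells transiently transfected with multiplexed reporter units under cis (DR5 RARE) promoters, so endogenous transcription factor activity is measured. After 24 h compound exposure, reporter mRNA is quantified by RT-PCR with fluorescent labelling and capillary electrophoresis; bidirectional fitting versus DMSO.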
# [9] = molecular target: Transcription factor E2F1 (Homo sapiens) (UniProt Q01094); experiment: ATG_E2F_CIS: Attagene CIS-FACTORIAL HepG2 Assay for human E2F Transcription Factor 1 (AID 2282935); conditions: HepG2 Attagene cis-reporter, E2F reporter RNA transcripts; actives raise or lower the signal
# Transcription factor E2F1 (Homo sapiens), sequence (Q01094 whole entry, looked up): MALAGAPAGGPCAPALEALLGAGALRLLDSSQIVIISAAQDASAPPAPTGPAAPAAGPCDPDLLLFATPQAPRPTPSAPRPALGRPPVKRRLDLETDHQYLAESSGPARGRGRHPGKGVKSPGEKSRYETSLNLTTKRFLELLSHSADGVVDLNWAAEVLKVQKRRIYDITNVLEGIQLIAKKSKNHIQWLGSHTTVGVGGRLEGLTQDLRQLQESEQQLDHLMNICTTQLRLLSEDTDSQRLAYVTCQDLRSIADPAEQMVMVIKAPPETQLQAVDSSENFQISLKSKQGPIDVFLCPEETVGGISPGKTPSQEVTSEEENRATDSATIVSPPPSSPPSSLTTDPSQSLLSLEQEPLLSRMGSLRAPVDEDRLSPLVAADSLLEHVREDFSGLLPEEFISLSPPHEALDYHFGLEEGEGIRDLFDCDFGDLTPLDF
# In short: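 Multiplexed cis-reporter assay: HepG2, transient transfection, 24 h dosing, mRNA quantitation by labeled RT-PCR and CE.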
# [10] = ATG_E_Box_CIS: Attagene CIS-FACTORIAL HepG2 Assay for human Enhancer Box (E-box) (AID 2282936); conditions: HepG2 E-box cis-reporter transcription, actives raise or lower the signal
# In short: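 Multiplexed CIS reporter system in transiently transfected HepG2 cells measures native transcription factor activity. Reporter RNA after 24 h exposure is profiled by RT-PCR-capillary electrophoresis.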
# [11] = ATG_M_61_CIS: Attagene CIS-FACTORIAL HepG2 Assay for M61 Transcription Factor (Internal Marker) (AID 2282937); conditions: HepG2 Attagene CIS-FACTORIAL M61 internal marker reporter; actives raise or lower the signal
# In short: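 Background-control endpoint: HepG2 cells with cis-regulated reporter constructs, 24 h exposure, reporter mRNA detected via fluorescent primer extension and capillary electrophoresis; values from bidirectional fitting with DMSO baseline.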
# [12] = ATG_EGR_CIS: Attagene CIS-FACTORIAL HepG2 Assay for human Early Growth Response 1 (EGR1) (AID 2282938); conditions: HepG2 Attagene CIS-FACTORIAL EGR reporter mRNA; actives raise or lower the signal
# In short: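 Endpoint derived by bidirectional fitting versus DMSO vehicle. Method: cis-promoter reporter units transfected into HepG2, 24 h dosing, RNA isolation, RT-PCR with 6-FAM primer extension and HpaI digestion, then capillary electrophoresis fluorescence detection.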
# [13] = ATG_M_19_CIS: Attagene CIS-FACTORIAL HepG2 Assay for M19 Transcription Factor (Internal Marker) (AID 2282939); conditions: HepG2 Attagene CIS-FACTORIAL M19 internal marker reporter; actives raise or lower the signal
# In short: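 HepG2, MRTU transient transfection, 24 h dosing. Total RNA → RT-PCR → 6-FAM primer extension → HpaI digest → CE fluorescence. Bidirectional curve fit, DMSO negative control.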
# [14] = ATG_ERE_CIS: Attagene CIS-FACTORIAL HepG2 Assay for Estrogen Response Element (ERE) (AID 2282940); conditions: HepG2 ERE cis-reporter, Attagene RNA transcript; actives raise or lower the signal
# In short: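 After a 24 h chemical treatment, RNA from reporter-transfected HepG2 cells is reverse-transcribed, PCR-amplified and fluorescently labelled. Fragments separated by capillary electrophoresis give reporter signal; DMSO serves as negative control.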
# [15] = ATG_Ets_CIS: Attagene CIS-FACTORIAL HepG2 Assay for human Erythroblast Transformation Specific (ETS) (AID 2282941); conditions: HepG2 ETS cis-reporter transcription, actives raise or lower the signal
# In short: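 After transient cis-reporter transfection, HepG2 cells receive test chemical for 24 h. Reporter mRNA levels, measured by RT-PCR and capillary electrophoresis fluorescence, are analysed bidirectionally relative to the DMSO baseline.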
# [16] = ATG_FoxO_CIS: Attagene CIS-FACTORIAL HepG2 Assay for human Forkhead box O (FoxO) (AID 2282943); conditions: HepG2 Attagene cis-reporter, FoxO element, mRNA; actives raise or lower the signal
# In short: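 HepG2 cells transiently transfected with cis-promoter-driven multiple reporter transcription units; 24 h after chemical dosing, reporter mRNA quantified by RT-PCR, fluorescent primer extension, HpaI digestion and capillary electrophoresis. Bidirectional fitting versus DMSO baseline.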
# [17] = ATG_GATA_CIS: Attagene CIS-FACTORIAL HepG2 Assay for human GATA Binding Protein (AID 2282944); conditions: HepG2 GATA cis-element reporter, Attagene multiplex mRNA; actives raise or lower the signal
# In short: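 Cells: HepG2, transiently transfected with cis-regulated reporter transcription units. Exposure: 24 h. Detection: RT-PCR plus capillary electrophoresis of FAM-labeled fragments. Analysis: bidirectional, DMSO as baseline.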
# [18] = molecular target: Aryl hydrocarbon receptor (Homo sapiens) (UniProt P35869); experiment: ATG_Ahr_CIS: Attagene CIS-FACTORIAL HepG2 Assay for human Aryl Hydrocarbon Receptor (Ahr) (AID 2282930); conditions: HepG2 AhR cis-factorial reporter transcription; actives raise or lower the signal
# Aryl hydrocarbon receptor (Homo sapiens), sequence (P35869 whole entry, looked up): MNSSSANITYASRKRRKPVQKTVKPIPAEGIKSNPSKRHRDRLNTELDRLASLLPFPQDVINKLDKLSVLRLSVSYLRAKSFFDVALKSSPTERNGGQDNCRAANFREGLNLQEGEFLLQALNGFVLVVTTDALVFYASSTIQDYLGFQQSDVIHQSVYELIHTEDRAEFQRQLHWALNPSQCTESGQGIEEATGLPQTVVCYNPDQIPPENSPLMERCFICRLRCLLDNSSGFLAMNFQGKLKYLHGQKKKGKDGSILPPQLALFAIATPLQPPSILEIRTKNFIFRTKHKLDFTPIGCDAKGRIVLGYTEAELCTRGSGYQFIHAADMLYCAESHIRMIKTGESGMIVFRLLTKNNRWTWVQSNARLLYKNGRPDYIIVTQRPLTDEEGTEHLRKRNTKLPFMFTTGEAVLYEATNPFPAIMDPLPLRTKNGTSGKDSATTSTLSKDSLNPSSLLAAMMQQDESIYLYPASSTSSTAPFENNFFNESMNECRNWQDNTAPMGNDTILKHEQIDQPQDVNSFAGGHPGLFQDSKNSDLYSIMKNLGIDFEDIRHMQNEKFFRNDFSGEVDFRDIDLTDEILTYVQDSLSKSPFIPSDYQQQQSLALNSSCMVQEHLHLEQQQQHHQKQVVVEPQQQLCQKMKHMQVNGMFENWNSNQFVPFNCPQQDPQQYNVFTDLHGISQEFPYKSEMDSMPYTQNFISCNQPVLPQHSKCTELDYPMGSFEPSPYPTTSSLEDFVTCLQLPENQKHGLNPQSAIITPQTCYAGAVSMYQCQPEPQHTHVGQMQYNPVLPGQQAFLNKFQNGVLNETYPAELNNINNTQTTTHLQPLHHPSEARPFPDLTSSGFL
# In short: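 HepG2 cells transiently transfected with cis-element-driven multiplexed reporter transcription units; endogenous transcription factor activity measured as reporter mRNA 24 h after dosing. RT-PCR, 6-FAM labelling, HpaI digestion, capillary electrophoresis; bidirectional fitting versus DMSO baseline.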
# [19] = molecular target: Hepatocyte nuclear factor 3-beta (Homo sapiens) (UniProt Q9Y261); experiment: ATG_FoxA2_CIS: Attagene CIS-FACTORIAL HepG2 Assay for human Forkhead box A2 (FOXA2) (AID 2282942); conditions: HepG2 cis-reporter transcription factor activity, 24 h; actives raise or lower the signal
# Hepatocyte nuclear factor 3-beta (Homo sapiens), sequence (Q9Y261 whole entry, looked up): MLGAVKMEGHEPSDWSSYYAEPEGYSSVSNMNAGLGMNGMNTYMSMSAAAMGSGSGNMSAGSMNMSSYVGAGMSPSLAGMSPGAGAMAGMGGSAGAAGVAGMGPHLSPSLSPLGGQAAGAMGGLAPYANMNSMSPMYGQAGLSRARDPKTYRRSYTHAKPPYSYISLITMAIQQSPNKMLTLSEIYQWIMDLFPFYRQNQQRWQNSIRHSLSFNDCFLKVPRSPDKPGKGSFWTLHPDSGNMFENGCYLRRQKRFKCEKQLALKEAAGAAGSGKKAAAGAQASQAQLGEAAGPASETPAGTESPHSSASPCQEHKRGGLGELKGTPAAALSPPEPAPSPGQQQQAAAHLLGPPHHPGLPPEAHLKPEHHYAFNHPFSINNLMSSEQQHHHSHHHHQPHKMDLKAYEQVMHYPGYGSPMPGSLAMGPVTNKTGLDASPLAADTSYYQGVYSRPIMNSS
# In short: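 Measured: reporter mRNA induction or loss in HepG2 transiently carrying multiple cis-regulated reporter units, 24 h after dosing. Quantified by RT-PCR plus capillary electrophoresis, normalised to DMSO.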
smiles,measurement,setting,value
Cc1cccc(C)n1,outcome,[1],inactive
same,outcome,[2],inactive
same,outcome,[3],inactive
same,outcome,[4],inactive
same,outcome,[5],inactive
same,outcome,[6],inactive
same,outcome,[7],inactive
same,outcome,[8],inactive
same,outcome,[9],inactive
same,outcome,[10],inactive
same,outcome,[11],inactive
same,outcome,[12],inactive
same,outcome,[13],inactive
same,outcome,[14],inactive
same,outcome,[15],inactive
same,outcome,[16],inactive
same,outcome,[17],inactive
NCC(F)(F)C(F)(F)C(F)(F)C(F)(F)C(F)(F)C(F)(F)F,outcome,[1],inactive
same,outcome,[2],inactive
same,outcome,[3],inactive
same,outcome,[18],inactive
same,outcome,[5],inactive
same,outcome,[6],inactive
same,outcome,[7],inactive
same,outcome,[8],inactive
same,outcome,[9],inactive
same,outcome,[10],inactive
same,outcome,[11],inactive
same,outcome,[12],inactive
same,outcome,[13],inactive
same,outcome,[14],inactive
same,outcome,[15],inactive
same,outcome,[19],inactive
same,outcome,[16],inactive
same,outcome,[17],inactive
CN(C)C(C)(C)CO,AC50,[1],50 µM (active)
same,outcome,[2],inactive
same,outcome,[3],inactive
same,outcome,[4],inactive
same,outcome,[5],inactive
same,outcome,[6],inactive
same,outcome,[7],inactive
same,outcome,[8],inactive
same,outcome,[9],inactive
same,outcome,[11],inactive
same,outcome,[12],inactive
same,outcome,[13],inactive
same,outcome,[15],inactive
same,outcome,[16],inactive
same,outcome,[17],inactive
O=C1c2ccccc2C(=O)c2c(Cl)cccc21,outcome,[1],inactive
same,outcome,[2],inactive
same,outcome,[3],inactive
same,outcome,[18],inactive
same,outcome,[5],inactive
same,outcome,[6],inactive
same,outcome,[7],inactive
same,outcome,[8],inactive
same,outcome,[9],inactive
same,outcome,[11],inactive
same,outcome,[12],inactive
same,outcome,[13],inactive
same,outcome,[14],inactive
same,outcome,[15],inactive
same,outcome,[19],inactive
same,outcome,[16],inactive
same,outcome,[17],inactive
OCC(F)(F)C(F)(F)C(F)(F)C(F)(F)C(F)(F)C(F)(F)CO,AC50,[1],0.291 µM (active)
same,outcome,[2],inactive
same,outcome,[3],inactive
same,outcome,[18],inactive
same,outcome,[5],inactive
same,outcome,[6],inactive
same,outcome,[7],inactive
same,outcome,[8],inactive
same,outcome,[9],inactive
same,outcome,[10],inactive
same,outcome,[11],inactive
same,outcome,[12],inactive
same,outcome,[13],inactive
same,AC50,[14],0.0909 µM (active)
same,outcome,[15],inactive
same,outcome,[19],inactive
same,outcome,[16],inactive
same,outcome,[17],inactive
CCC(C)CO (stereo not drawn),outcome,[1],inactive
same,outcome,[2],inactive
same,outcome,[3],inactive
same,outcome,[4],inactive
same,outcome,[18],inactive
same,outcome,[5],inactive
same,outcome,[6],inactive
same,outcome,[7],inactive
same,outcome,[8],inactive
same,outcome,[9],inactive
same,outcome,[10],inactive
same,outcome,[11],inactive
same,outcome,[12],inactive
same,outcome,[13],inactive
same,outcome,[14],inactive
same,outcome,[15],inactive
same,outcome,[19],inactive
same,outcome,[16],inactive
same,outcome,[17],inactive
Cc1ccc(S(=O)(=O)C(I)I)cc1,outcome,[1],inactive
same,AC50,[2],8.93 µM (active)
same,outcome,[3],inactive
same,outcome,[4],inactive
same,AC50,[18],27.5 µM (active)
same,AC50,[5],51.7 µM (active)
same,AC50,[6],13.1 µM (active)
same,outcome,[7],inactive
same,AC50,[8],8.88 µM (active)
same,outcome,[9],inactive
same,outcome,[11],inactive
same,outcome,[12],inactive
same,outcome,[13],inactive
same,outcome,[14],inactive
same,AC50,[15],8.59 µM (active)
same,AC50,[16],5.14 µM (active)
same,AC50,[17],8.85 µM (active)
OCC(F)(F)C(F)(F)C(F)(F)C(F)(F)C(F)(F)C(F)(F)C(F)(F)C(F)(F)CO,AC50,[1],0.188 µM (active)
same,outcome,[2],inactive
same,outcome,[3],inactive
same,outcome,[4],inactive
same,outcome,[18],inactive
same,outcome,[5],inactive
same,outcome,[6],inactive
same,outcome,[7],inactive
same,outcome,[8],inactive
same,outcome,[9],inactive
same,outcome,[10],inactive
same,outcome,[11],inactive
same,outcome,[12],inactive
same,outcome,[13],inactive
same,outcome,[15],inactive
same,outcome,[16],inactive
same,outcome,[17],inactive
